# Bioassay records as filed in PubChem BioAssay.
# BLM helicase inh = Bloom syndrome helicase (human) inhibition; P54132; 350,000 compounds, 0.2% hits; Potency, µM (highest dose often 56.1 µM), actives largely listed as inhibitors; recombinant BLM DNA unwinding, fluorescence dequenching; also: nearly all actives have a fitted effect of over 35% in size
# RECQ1 inh-1 = inhibitors of human RECQ1 DNA helicase | P46063 | RECQ1 DNA unwinding, red fluorescence kinetic read | Potency, µM (series often up to 57.3 µM), actives largely listed as inhibitors | 240,000 compounds, 0.54% hits | AID 2549; also: nearly all actives have a fitted effect of over 30% in size
#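 50 nM RECQ1T1 preincubated 15 min with compound in Tris pH 8.0 buffer with MgCl2, DTT, Tween-20 and 2.5 ug/ml poly(dI-dC); started with 200 nM TAMRA/BHQ-2 forked duplex and 2 mM ATP. Unwinding read as fluorescence (525/598 nm), two reads 2 h apart.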
# GLS inhibitor = glutaminase GLS (human) inhibition | Potency, µM (series often up to 45.5 µM), most hits filed as inhibitors | GLS enzymatic activity, qHTS titration | O94925 | 410,000 compounds, 0.21% hits | AID 624170
#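 Compounds were pin-transferred onto hKGA, after which L-glutamine (1 mM solution) and a detection mix of glutamate oxidase, HRP and Amplex Red were added. Initial and 30 min RT fluorescence reads were collected.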
# TDP1 inh = TDP1 (human) enzyme inhibition; Potency, µM (doses to about 130 µM), usual class: inhibitors; recombinant TDP1, AlphaScreen DNA substrate cleavage; Q9NUW8; 350,000 compounds, 0.28% hits; also: nearly all actives have a fitted effect of over 40% in size
#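 Tdp1 1 nM final; 15 min RT w/ cpd; substrate 15 nM, 5 min; beads 10 ug/ml, 10 min; AlphaScreen read. Neg ctrl: no enzyme.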
# APEX1 inh = blocks human APE1 abasic DNA cleavage | recombinant APE1, TAMRA/BHQ-2 abasic DNA cleavage fluorescence | Potency, µM (series often up to 65.8 µM), actives largely listed as inhibitors | 350,000 compounds, 0.35% hits | AID 2517; also: nearly all actives have a fitted effect of over 55% in size
# Target sequence (P27695 whole entry, looked up): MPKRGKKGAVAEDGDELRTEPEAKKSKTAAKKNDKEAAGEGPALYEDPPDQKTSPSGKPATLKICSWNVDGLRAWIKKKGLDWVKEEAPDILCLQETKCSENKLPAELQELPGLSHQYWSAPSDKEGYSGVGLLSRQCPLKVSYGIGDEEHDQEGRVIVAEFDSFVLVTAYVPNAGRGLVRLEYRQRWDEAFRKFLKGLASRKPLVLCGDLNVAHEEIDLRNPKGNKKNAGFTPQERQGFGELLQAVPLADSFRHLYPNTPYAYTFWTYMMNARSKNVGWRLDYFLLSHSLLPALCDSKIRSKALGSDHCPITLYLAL
#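 Compound pre-exposure to 0.75 nM APE1, 15 min at ambient temperature. Reaction initiated with 50 nM TAMRA/BHQ-2 THF substrate, read immediately in kinetic mode, 525 nm excitation, 598 nm emission.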
# PGK inhibitor = T. brucei PGK inhibition. P07378. PGK/GAPDH coupled, Kinase-Glo luminescence, 60 min. Potency, µM (highest dose often 57.5 µM), hits mostly inhibitors. 380,000 compounds, 0.043% hits. AID 602233; also: nearly all actives have a fitted effect of over 60% in size
#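 Recombinant glycosomal PGK reaction used 1,3-bisphosphoglycerate generated in-well by GAPDH (100nM final) in 100mM TEA pH 7.6, 5mM MgCl2, 0.01% Tween-20. After 60 minutes at room temperature, ATP was read by Kinase-Glo Plus luminescence end-point.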
# RECQ1 conf = confirmation of human RECQ1 helicase inhibitors; Potency, µM (top dose mostly 229 µM), hits mostly inhibitors; AID 2708; RECQ1 helicase DNA unwinding, fluorescence; 610 compounds, 28% hits; shares compounds with RECQ1 inh-1; also: nearly all actives have a fitted effect of over 45% in size
# ADP FP counter = displaces ADP in a fluorescence polarization counter-screen for RECQ1 hits; shares compounds with RECQ1 inh-1; ADP fluorescence polarization displacement counterscreen; Potency, µM (titrated, usually from 228 µM), usual class: inhibitors; 530 compounds, 27% hits; also: nearly all actives have a fitted effect of over 45% in size
# RECQ1 inh-2 = blocks human RECQ1 DNA unwinding | Potency, µM (top dose mostly 119 µM), hits mostly inhibitors | AID 504841 | 1,100 compounds, 15% hits | shares compounds with RECQ1 inh-1 | recombinant RECQ1 DNA unwinding, red fluorescence; also: nearly all actives have a fitted effect of over 50% in size
# A number is an active result; n = inactive; u = inconclusive; x = no result given; [ ] = another dose, or the depositor's remark. Hits are enriched below; roughly 0.85% of the tested compounds scored in any of these assays. Calls follow the shape of the dose curve; as a rule, active = well fitted curve in the direction sought with a large enough effect; inconclusive = small, poorly fitted or top-dose-only effect, or another doubt; inactive = no such curve, though single readings can be large; an effect the other way counts as inactive or inconclusive.
SMILES,BLM helicase inh,RECQ1 inh-1,GLS inhibitor,TDP1 inh,APEX1 inh,PGK inhibitor,RECQ1 inh-2,others
COc1cc(-c2nnc(SCc3cc(=O)oc4cc(O)c(O)cc34)o2)cc(OC)c1OC,10µM,1.8µM,n,x,2µM,u,u,RECQ1 conf=3.5µM;ADP FP counter=126µM
COc1c2ccoc2cc2oc(=O)ccc12,n,n,n,n,n,n,x,
CCCCn1cnc2c(Sc3c([N+](=O)[O-])ncn3C)nc(N)nc21,x,x,n,x,x,n,x,
O=C(CSc1n[nH]c(-c2ccccc2)n1)c1ccc(O)c(O)c1,n,20µM,n,n,u,x,u,
Cc1[nH][nH]c(=O)c1C(c1ccc(-c2ccc(Cl)c(Cl)c2)o1)c1c(C)[nH][nH]c1=O,n,u,n,n,u,n,u,
COc1ccc2c(C(=S)N(C)CC(=O)O)cccc2c1C(F)(F)F,x,x,n,x,x,x,x,
Cn1c(N)c(C(=O)COC(=O)c2cc(-c3ccco3)nc3ccccc23)c(=O)n(C)c1=O,n,28µM,7.9µM,n,u,n,u,
CC(C)(C)c1ccc(C(=O)Nc2ccc(C(=O)OCc3cc(=O)n4ccsc4n3)cc2)cc1,n,x,n,n,x,n,x,
Cc1c(Cl)cccc1NS(=O)(=O)c1ccc2c(c1)C1C=CCC1C(c1ccc(C(=O)O)cc1)N2 (configuration not stated),u,28µM,n,x,n,u,u,
CCCN1CNc2c(c(=O)[nH]c(=S)n2CCc2ccsc2)C1,x,x,x,n,x,x,x,
COc1cc(OC)cc(-c2nnc3n2N=C(c2ccc(OC)cc2OC)CS3)c1,n,n,x,n,n,x,x,
COc1cccc(C(C(=O)NCc2ccco2)N(C(=O)Cn2nnc3ccccc32)C2CC2)c1OC (configuration not stated),n,u,n,n,n,n,n,
COc1ccccc1CNc1nc(-c2ccc3c(c2)OCO3)nc2ccccc12,n,u,x,x,n,x,n,
CCCCn1cnc2c(=O)[nH]c(N)nc21,x,x,x,n,x,x,x,RECQ1 conf=n
N=C1/C(=C/c2ccc(-c3cccc(C(=O)O)c3)o2)C(=O)N=C2SC=C(c3ccccc3)N12,u,u,22µM,35µM,u,u,u,
CC(C)Nc1ccc(Nc2ccnc3cc4ccccc4cc23)cc1,u,22µM,n,n,u,n,x,RECQ1 conf=22µM;ADP FP counter=n
Cc1ccc(S(=O)(=O)/N=C2/NC(=O)/C(=C\c3ccco3)S2)cc1,n,u,n,n,n,n,n,
COc1ccc(NC(=O)C(OC(=O)CNC(=O)c2ccccc2)c2ccccc2)c(C)c1 (configuration not stated),x,x,x,n,x,x,x,
C=C[C@@H](C1=CC(=O)C(OC)=C(OC)C1=O)c1ccccc1,n,n,x,n,n,x,x,
Cc1ccc(C2C(C#N)=C(N)Oc3c2oc(CO)cc3=O)o1 (configuration not stated),n,39.8µM,n,x,u,n,n,
Cc1cc(N/N=C(/CCC(=O)O)C(=O)O)nc2ccccc12,n,n,n,n,u,n,x,RECQ1 conf=n;ADP FP counter=n
Cc1ccccc1N=C/C=C1\N(C)c2ccccc2C1(C)C,n,u,n,n,u,n,n,
C=CCn1c(=O)c(C#N)cc2c(=O)n3ccccc3nc21,n,u,n,n,n,n,n,
O=C(NC(Cc1ccccc1)C(=O)O)c1ccc(S(=O)(=O)N2CCCCC2)cc1 (configuration not stated),n,n,n,n,n,n,x,RECQ1 conf=n;ADP FP counter=u
Cc1ccccc1C(=O)N=c1ccn(-c2nc3ccccc3nc2NS(=O)(=O)c2ccccc2)cc1,n,x,n,n,n,n,x,
Nc1c(N2CCCC2)cc(Cl)c2nonc12,u,u,n,n,u,n,u,
